Screens deposited in PubChem by National Center for Advancing Translational Sciences (NCATS).
An excerpt weighted towards active compounds, which were near 2.1% of everything screened.
TDP43 rescue = rescues yeast growth from TDP-43 toxicity. TDP-43 expressing yeast growth rescue, BacTiter-Glo, 24 h. Potency, µM (doses to about 46.1 µM), for the others: at the top dose growth rescue (activation), actives largely listed as activators. actives 1.8% (n = 410,000); also: % of control where 0% means no effect; nearly all actives have a fitted effect of over 50% in size
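Readout is BacTiter-Glo luminescence of cell growth, so inhibitors register as activators. TDP-43-expressing yeast at OD600=0.02 in galactose medium, after raffinose pregrowth to mid-log, were incubated with compound for 24 hr at 30 deg C.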
aSyn rescue = alpha-synuclein toxicity inhibition in yeast. Potency, µM (doses to about 46.1 µM), inactives show at the top dose growth rescue (activation), usual class: activators. Yeast expressing alpha-synuclein, growth rescue, BacTiter-Glo, 24 h. actives 0.14% (n = 370,000); also: % of control where 0% means no effect; nearly all actives have a fitted effect of over 65% in size
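Readout is rescue of growth in alpha-synuclein-expressing yeast, so inhibitors of toxicity appear as activators. Growth after 24 hr at 30 deg C in galactose medium is quantified by luminescence.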
Abeta rescue = compounds reversing amyloid beta toxicity in yeast. yeast expressing A-beta42, growth rescue, OD600, 48 h; response scale: 0% DMSO, 100% iron-clioquinol control. Potency, µM (doses to about 46.1 µM), most hits filed as activators. actives 0.063% (n = 410,000); also: nearly all actives have a fitted effect of over 55% in size
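Yeast growth medium received pinned compounds, then yeast cells expressing toxic A-beta were added; plates incubated at 30 C for 48 hr. Growth read as absorbance at 600 nm, normalized to DMSO and equimolar FeCl3 plus clioquinol controls.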
FUS suppressor = suppressors of FUS proteinopathy in yeast; S. cerevisiae FUS-expressing, growth rescue, OD600, 24 h; Potency, µM (titrated, usually from 76.6 µM), actives largely listed as activators; actives 0.24% (n = 390,000);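 also: plate controls were DMSO vehicle for no effect and reference control for full effect; nearly all actives have a fitted effect of over 55% in size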
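Yeast FUS proteinopathy model; galactose-induced FUS (2%), starting OD 0.005. Cpds in dilution series, 24hr, 30C, 99% humidity. Abs 600 nm growth. Pos ctrl CP55940 (top 92uM final); neg ctrl DMSO.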
Starred values were filed as active, the others as inactive; i = inactive; u = inconclusive; x = no result shown; ! = a repeat was not active; [ ] = dose if it differs, or a comment. Calls follow the shape of the dose curve; as a rule, active = well fitted curve in the direction sought with a large enough effect; inconclusive = small, poorly fitted or top-dose-only effect, or another doubt; inactive = no such curve, though single readings can be large; an effect the other way counts as inactive or inconclusive. Potency is read from the fitted curve at half-maximal effect.

SMILES	TDP43 rescue	aSyn rescue	Abeta rescue	FUS suppressor
CCCCCCCCN1C(=O)[C@H](CC(=O)NCCc2ccccc2OC)C[C@@]2(C(=O)OC)CCCCC=C12	u	u	i	u
COc1ccc(-c2nc(CSCC(=O)N3CCN(c4ccc(F)cc4)CC3)c(C)o2)cc1	u	x	i	u
CCCNC(=O)N1[C@H]2CC[C@@H]1C(C(=O)OC)=C(c1ccc(Cl)c(C(F)(F)F)c1)C2	17%	5%	u	i
Cc1ccc(CN(C)C(=O)c2cccc(S(=O)(=O)N3CCN(c4ccccc4)CC3)c2)cc1	u	15%	i	x
O=C(Nc1ccccn1)NC12CC3CC(CC(C3)C1)C2	3.2µM*	-7%	i	i
CCC(=O)c1cn(Cc2ccccc2)c2ccccc12	8.9µM*	4%	i	i
COc1cc(-n2c(=S)[nH]c3ccccc3c2=O)c(Cl)cc1Cl	u	-2%	i	i
C/C=C/c1ccc2c(c1)OCO2	7%	0%	i	i
COc1ccc(S(=O)(=O)Cc2ccc(C(=O)N3CCC4(CC3)OCCO4)o2)cc1	2.5µM*	-8%	i	i
COC(=O)C1=C(c2ccc(-c3ccccc3)c(F)c2)C[C@@H]2CC[C@H]1N2C(=O)NC1CC1	20µM*	-9%	i	i
O=S(=O)(NC1CCCC1)OCC(Cl)(Cl)Cl	12%	-4%	i	i
O=C1NC(=O)C(=Cc2ccc(Oc3ccc([N+](=O)[O-])cc3)cc2)C(=O)N1	16µM*	-1%	i	i
COc1ccc(Cn2c(O)c(/C=N/NC(=O)c3ccccc3)c(=O)[nH]c2=O)cc1	17%	-13%	i	i
COc1cc(C=C2C(=O)NC(=O)NC2=O)ccc1OCc1ccc([N+](=O)[O-])cc1	11µM*	-6%	i	i
O=C(c1ccco1)c1cn(Cc2ccccc2)c2ccccc12	22µM*	5%	i	i
Cc1ccccc1CN1C(=O)C(C)N=C(c2ccccc2)c2ccccc21 (configuration not stated)	14µM*	x	i	i
COc1ccc(CN2Cc3cnnn3-c3ccccc3C2c2ccccc2)cc1 (configuration not stated)	0%	13%	i	i
COc1ccc(-c2cc(C(=O)N3CCN(c4ccccc4OC)CC3)c3cc(C(C)C)ccc3n2)cc1	u	x	i	i
Nc1cnn(-c2ccccc2)c(=O)c1Cl	8%	-1%	i	i
C[C@]12CC[C@@H](O)C[C@@H]1CC[C@@H]1[C@@H]2CC[C@]2(C)C(=O)CC[C@@H]12	18µM*	1%	i	i
S=C(NCCc1ccccc1)N1Cc2ccc(Br)cc2-n2nncc2C1	25µM*	u	u	i
COc1ccc(/C=C/c2nc(-c3ccccc3O)n(-c3ccccc3)n2)cc1OC	u	x	i	i
CN1C(=O)C(=Cc2ccccc2Oc2ccc(Cl)c(F)c2)C(=O)N(C)C1=O	22µM*	5%	i[9.22 µM]	i
CC(=O)OCC12CC(OC(=O)CC(C)C)C(C)=CC1OC1C(O)C(OC(C)=O)C2(C)C12CO2 (configuration not stated)	1.8µM*	u	i	x
Cc1cccc(-n2c(/C=C/c3ccccc3O)nc3ccccc3c2=O)c1	18%	x	i	i
SMILES	TDP43 rescue	aSyn rescue	Abeta rescue	FUS suppressor
C[Se]C[C@H](N)C(=O)O	x	-19%	x	x
CCCCCCCCC(c1nc2cc(C)c(C)cc2[nH]1)n1c(=O)c(-c2ccccc2Br)nc2ccccc21 (configuration not stated)	-12%	u	i	i
O=S(=O)(NC1CCCCCCC1)OCC(Cl)(Cl)Cl	35µM*	-16%	i	i
N#CCCN	x	-7%	x	x
Cc1c(C(c2ccc(Br)cc2)c2c(O)c3ccccc3oc2=O)c(=O)n(-c2ccccc2)n1C (configuration not stated)	14µM*!	-4%	i	u
COc1cccc(N2CCN(c3c4c(nc5nncn35)CCC4)CC2)c1	u	x	i	i
N#Cc1cc(NC(=O)c2ccc(Cl)cc2)ccc1Sc1ccccc1	-41%	-10%	i	i
O=P(Nc1cccc(Cl)c1)(Oc1ccccc1)Oc1ccccc1	-16%[1.82 µM]	22µM*	u	i
Oc1ccccc1/C=N/[n+]1ccccc1	-25%	-1%	i	i
O=C(c1ccco1)c1cn(Cc2ccccc2Cl)c2ccccc12	u	3%	i	i
O=C(CN1CCOCC1)c1ccc2ccccc2c1	x	10%	x	x
CCCCSc1nc2c(cnn2-c2ccccc2)c(=O)n1N	16µM*	-29%	i	i
C[C@H]1[C@H](OC(=O)CCC(=O)NCc2ccc(C(=O)O)cc2)O[C@@H]2O[C@@]3(C)CC[C@H]4[C@H](C)CC[C@@H]1C24OO3	22µM*	-9%	i	i
COc1ccc(-c2ccc3c(c2)CN(C(=S)NCCc2ccccc2)Cc2cnnn2-3)cc1	u	4µM*	i	i
N[C@@H](Cn1ccc(=O)[nH]c1=O)C(=O)O	x	-3%	x	x
Cc1cccc(-n2c(/C=C/c3cccc4ccccc34)nc3ccccc3c2=O)c1	35µM*	x	i	i
O=c1oc2ccccc2c(O)c1[C@H]1c2ccc(O)cc2Oc2c1c(=O)oc1ccccc21	5.6µM*	0.56µM*	i	i
COc1ccc(OC)c(/C=N/OC(=O)Nc2ccc(Cl)cc2)c1	18µM*	-15%	i	i
COc1ccc(C=C2C(=O)NC(=S)NC2=O)cc1OC	-14%	-11%	i	i
CP(=O)(O)C1=CCNCC1	x	-8%	x	x
CC(C)(C)C(=O)c1cn(Cc2ccccc2)c2ccccc12	13µM*	0%	i	i
O=[N+]([O-])c1ccc(S(=O)(=O)N2CCn3cccc3C2c2ccccc2F)cc1 (configuration not stated)	22µM*	x	i	u
COc1ccccc1C(=O)Nc1nnc(-c2ccc(Cl)cc2)o1	13µM*	5%	i	i
